In PubChem BioAssay (EPA / NIEHS) one finds outcome and AC50 data, which are given here for 15 compounds.

Assay [1] has as its target Estrogen receptor (Homo sapiens) (UniProt P03372). In words: CCTE_Deisenroth_AIME_384WELL_LUC_Active: CCTE's 384-well Estrogen Receptor Transactivation Assay with AIME metabolic competence (ERTA luciferase; metabolism positive), Deisenroth Lab (AID 2284030; active means hit-call score of the fitted dose curve at least 0.9, where 1 is the maximum). Summed up: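 Estrogenic luciferase signal in VM7Luc4E2 cells is measured at 24 hour, after chemicals have been preconditioned 2 hours with PB/BNF-induced rat hepatic S9 in alginate. Gain of signal is fitted relative to 17beta-estradiol, across 0.002 - 200 uM.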

The target is the same in assay [2]. In words: CCTE_Deisenroth_AIME_384WELL_LUC_Inactive: CCTE's 384-well Estrogen Receptor Transactivation Assay without AIME metabolic competence (ERTA luciferase; metabolism negative), Deisenroth Lab (AID 2284038; active means hit-call score of the fitted dose curve at least 0.9, where 1 is the maximum;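 further: VM7Luc4E2 breast cells given medium preincubated 2 h with S9-free microspheres; hits raise estrogen receptor luciferase signal so potencies reflect agonists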). Summed up:
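VM7Luc4E2 ER transactivation, luciferase bioluminescence after 24 h, using medium pre-incubated 2 h with S9-free alginate microspheres. Concentrations 0.002–200 uM; gain of signal fitted relative to 17beta-estradiol.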

Assay [3] is described as follows: CCTE_Deisenroth_AIME_384WELL_CTox_Inactive: Cytotoxicity Assessment (CTOX) in CCTE's 384-well Estrogen Receptor Transactivation Assay without AIME metabolic competence (metabolism negative), Deisenroth Lab (AID 2284039; active means hit-call score of the fitted dose curve at least 0.9, where 1 is the maximum;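 further: cell viability via live-cell protease substrate cleaved to fluorescent probe; cells exposed 24 h to medium preincubated 2 h with alginate-water beads without S9; loss of fluorescence signal means loss of viability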). In a few lines:
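Fluorescent protease-substrate viability readout after 24 h exposure of VM7Luc4E2 cells to conditioned medium. Chemicals (0.002–200 uM) first sat 2 h over alginate-water beads, no S9. Data fitted bidirectionally, loss of signal meaning viability loss.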

Assay [4] deals with Estrogen receptor (Homo sapiens) (UniProt P03372). In words: CCTE_Deisenroth_AIME_384WELL_LUC_Shift: CCTE's 384-well Estrogen Receptor Transactivation Assay with AIME metabolic competence data shift (ERTA luciferase; difference in metabolism positive and negative), Deisenroth Lab (AID 2284041).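 Further: shift is response with S9 minus without S9 so positive means metabolism raised ER signal.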 Summed up: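 Here, parent compounds undergo 2 h phase I metabolism by PB/BNF-induced rat S9 before 24 h transactivation in VM7Luc4E2 cells; the curve models S9-positive minus S9-negative response over a 10-point series.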
Sequence of Estrogen receptor (Homo sapiens) (P03372 whole entry, looked up): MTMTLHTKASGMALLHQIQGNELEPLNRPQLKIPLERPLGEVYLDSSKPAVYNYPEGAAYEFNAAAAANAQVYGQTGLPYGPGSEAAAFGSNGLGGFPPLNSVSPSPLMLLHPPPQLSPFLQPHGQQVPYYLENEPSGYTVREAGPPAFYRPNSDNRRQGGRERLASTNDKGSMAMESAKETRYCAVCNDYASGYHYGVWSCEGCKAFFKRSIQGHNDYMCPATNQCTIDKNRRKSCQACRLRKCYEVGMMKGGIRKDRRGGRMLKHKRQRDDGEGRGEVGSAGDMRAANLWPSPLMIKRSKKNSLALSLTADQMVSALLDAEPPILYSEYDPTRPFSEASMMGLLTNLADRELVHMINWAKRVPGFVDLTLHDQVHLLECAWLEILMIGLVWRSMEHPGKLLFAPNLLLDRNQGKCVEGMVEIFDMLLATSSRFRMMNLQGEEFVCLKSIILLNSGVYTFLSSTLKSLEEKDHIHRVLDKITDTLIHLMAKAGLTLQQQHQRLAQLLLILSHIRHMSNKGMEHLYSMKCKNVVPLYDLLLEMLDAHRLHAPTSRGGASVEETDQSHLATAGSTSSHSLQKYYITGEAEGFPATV

Assay [5] can be described thus: CCTE_Shafer_MEA_dev_firing_rate_mean: CCTE's Neural Network Formation Assay for Mean Firing Rate, Shafer Lab (AID 2284031).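 On AC50: curve fitted for loss of firing so AC50 reflects decreased mean firing rate.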 Summed up: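 Steps: seed rat cortical cells (1.5 x 10^5/well) with laminin on PEI-coated MEA; dose day 0; record DIV 5/7/9/12, full media and compound exchange after DIV 5 and 9 recordings; compute well-mean firing rate AUC.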
A short description of assay [6]: CCTE_Shafer_MEA_dev_active_electrodes_number: CCTE's Neural Network Formation Assay for Number of Active Electrodes, Shafer Lab (AID 2284040; active means hit-call score of the fitted dose curve at least 0.9, where 1 is the maximum;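 on AC50: potency for loss of active electrodes versus DMSO so lower counts are hits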). Summed up:
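Counts electrodes per well firing at least 5 spikes/min, recorded on days 5, 7, 9 and 12 in rat cortical cultures dosed continuously from plating (treatment refreshed DIV 5, 9). Value is the area under the curve over recordings, fitted downward relative to DMSO.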

The nature of assay [7]: CCTE_Shafer_MEA_dev_burst_rate: CCTE's Neural Network Formation Assay for Burst Rate, Shafer Lab (AID 2284042).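 On AC50: potency for loss of burst rate below DMSO control.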 Summed up: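 Exposure ran continuously over 12 days of network development in rat cortical cultures, with compound refreshed during full media changes on DIV 5 and 9. Single-electrode bursts per recording time, well-mean over active electrodes, trapezoidal AUC across days 5–12, fitted downward relative to DMSO.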

A short description of assay [8]: CCTE_Shafer_MEA_dev_bursting_electrodes_number: CCTE's Neural Network Formation Assay for Number of Bursting Electrodes, Shafer Lab (AID 2284043; active means hit-call score of the fitted dose curve at least 0.9, where 1 is the maximum;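 on AC50: potency is for loss of bursting electrodes relative to DMSO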). Summed up:
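Counted: electrodes with burst rate ≥1 per 2 min in each well. Cells: primary rat cortex, 1.5 x 10^5/well, on 16-electrode MEA wells. Exposure: DIV 0–12, compound renewed DIV 5 and 9. Recording days 5, 7, 9, 12; AUC vs DMSO baseline.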

Assay [9] in a line: CCTE_Shafer_MEA_dev_per_burst_interspike_interval: CCTE's Neural Network Formation Assay for Burst Interspike Interval, Shafer Lab (AID 2284044).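 Further: mean spike spacing inside bursts as AUC over recordings on days 5 7 9 12.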 In a few lines:
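Spontaneous activity of maturing rat cortical networks is recorded on DIV 5, 7, 9 and 12 under chronic compound exposure beginning at plating. Endpoint: burst interspike interval well-mean, collapsed into trapezoidal AUC and fitted in the negative direction relative to DMSO.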

Assay [10] in a line: CCTE_Shafer_MEA_dev_burst_duration_mean: CCTE's Neural Network Formation Assay for Mean Burst Duration, Shafer Lab (AID 2284045). Summed up:
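Network-formation assay in primary rat cortical neurons; treatment spans twelve days of development. Mean burst duration per well is integrated by trapezoidal AUC and fitted in the loss-of-signal direction against DMSO baseline.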

Assay [11] in a line: CCTE_Shafer_MEA_dev_interburst_interval_mean: CCTE's Neural Network Formation Assay for Mean Interburst Interval, Shafer Lab (AID 2284046).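 Further: curve fitted for decrease in interburst interval relative to DMSO.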 Summed up: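 Primary rat cortical neurons on PEI-coated 48-well MEA plates (laminin added with cells at plating) (16 electrodes/well), exposed from plating day 0 with renewal at DIV 5 and 9. Mean inter-burst interval averaged over bursting electrodes, AUC across days 5, 7, 9, 12; DMSO baseline.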

Assay [12] in a line: CCTE_Shafer_MEA_dev_inter_network_spike_interval_mean: CCTE's Neural Network Formation Assay for Mean Inter-network Spike Interval, Shafer Lab (AID 2284047). Summed up:
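Mean time between consecutive network-spike peaks, recorded extracellularly (adaptive spike detection) on DIV 5, 7, 9 and 12, summarized as trapezoidal AUC. Rat cortical cultures on MEAs dosed continuously days 0–12, re-dosed at feeds; loss-of-signal fit relative to DMSO.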

The nature of assay [13]: CCTE_Shafer_MEA_dev_network_spike_number: CCTE's Neural Network Formation Assay for Number of Network Spikes, Shafer Lab (AID 2284048).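 Further: synchronized bursts across electrodes counted on days 5 7 9 12 and integrated as AUC.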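 On AC50: fit as a loss of signal meaning fewer network spikes than DMSO.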 Summed up:
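Extracellular recordings from 16-electrode wells track network formation in rat cortical cultures under continuous treatment from plating. The endpoint is network spike number, expressed as AUC across DIV 5–12 relative to DMSO vehicle.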

Assay [14] in a line: CCTE_Shafer_MEA_dev_network_spike_peak: CCTE's Neural Network Formation Assay for Mean Number of Electrodes in Network Spike, Shafer Lab (AID 2284049).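 On AC50: fitted for loss of signal meaning fewer electrodes in network spikes than DMSO.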 Summed up:
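Continuous 12-day exposure of rat cortical cultures, starting at plating, on MEA plates. Endpoint: electrodes participating in network-spike peaks, AUC across DIV 5–12, DMSO as negative control.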

The nature of assay [15]: CCTE_Shafer_MEA_acute_cross_correlation_HWHM: CCTE's Neural Acute Assay for Cross Correlation at Half Width at Half Maximum, Shafer Lab (AID 2284026).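 Further: percent change per well from pre-dose baseline in spike cross-correlogram half width; hits are a decrease in cross-correlogram half width relative to DMSO.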 In a few lines: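 Percent change in cross-correlogram half width at half maximum, narrower meaning more synchrony, was derived per well from paired 40-min recordings before and during exposure to 0.03-40 uM compound in rat cortical cultures at 37 C.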

A short description of assay [16]: CCTE_Shafer_MEA_acute_synchrony_index: CCTE's Neural Acute Assay for Synchrony, Shafer Lab (AID 2284027).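 Further: network synchrony index of spontaneous spiking in primary rat cortical neurons on MEAs; fitted for loss of signal so actives lower synchrony relative to DMSO.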 Summed up: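 Plates equilibrated 20 min at 37 C, baseline recorded 40 min, compound (0.03-40 uM) added, then 40 min more recorded. Cells: primary rat cortical neurons, DIV 13 or 15. Per-well synchrony index change analysed in negative direction against DMSO.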

Another assay has as its system DIO2 (gene 1734). Briefly: CCTE_GLTED_hDIO2: CCTE's human Deiodinase 2 (DIO2) Inhibition Assay, Great Lakes Toxicology and Ecology Division (GLTED) Lab (AID 2284050; active means hit-call score of the fitted dose curve at least 0.9, where 1 is the maximum). Summed up: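 Inhibition is judged by reduced iodide release: uninhibited human DIO2 frees iodide from substrate over 3 h, measured afterward by Sandell-Kolthoff colorimetry. Iodinated chemicals or nitrite, iron and thiocyanate may interfere.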

Where “and” joins values, the source holds several entries; their conditions need not be identical. Equal values may be shown once. Inconclusive results are not listed. A structure can be active in one record and inactive in another. Calls of active or inactive are those of the source. How the source made its calls, unless noted: active means hit-call score of the fitted dose curve at least 0.9, where 1 is the maximum; inactive means score below 0.9.

As to `CCOCCOC(C)=O`, the call in assay [1], in assay [2], in assay [3] and in assay [4] was inactive.
What is called AC50 is the concentration giving half of the maximal activity seen. On to `O=S(=O)(O)C(F)(F)C(F)(F)C(F)(F)C(F)(F)C(F)(F)C(F)(F)F`, for which the call in assay [1], in [5], in assay [2], in [3], in assay [6] and in assay [4] was inactive. In addition, the compound was called inactive in assay [7], in assay [8], in assay [9], in assay [10], in assay [11] and in [12]. For the same compound, the compound was called inactive in [13] and in assay [14]. Further, the AC50 was 3.97 µM (active) in assay [6] and 9.07 µM (active) in assay [14].
In the case of `CCCCCCCCCC[N+](C)(C)CCCCCCCCCC`, the AC50 in [15] was 1.63 µM (active); in assay [16], 14.4 µM (active); with DIO2 (gene 1734), 62.7 µM (active).
Take `Sc1ccccc1`: the call in assay [1], in [2] and in assay [4] was inactive.
Take `OCC(O)CO`: the half-maximal activity concentration (AC50) in [1] is 0.0002 µM (active); in assay [2] it was 0.000417 µM (active); in [4], 0.00051 µM (active). Moreover, the outcome in assay [1], in [2], in [3] and in assay [4] was inactive.
Consider `CC#Cc1cc(C)nc(Nc2ccccc2)n1`, for which the AC50 in assay [15] is 5.98 µM (active); in assay [16], 6.46 µM (active); in the assay on DIO2 (gene 1734) it was 22.2 µM (active).
Consider `CCC(=O)O[C@H]1CC[C@H]2[C@@H]3CCC4=CC(=O)CC[C@]4(C)[C@H]3CC[C@]12C`, for which the result in [1], in [2], in [3] and in assay [4] was inactive.
Take `Cc1cc2c3c(c1)C(c1ccccc1)=N[C@@H](NC(=O)c1ccncc1)C(=O)N3CC2`: the result in assay [1], in assay [2], in assay [3] and in [4] was inactive.
For the compound `Cc1ccccc1O`, the result in assay [1], in assay [2] and in [3] was inactive.
Consider `O=C(O)C(F)(F)C(F)(F)C(F)(F)C(F)(F)C(F)(F)C(F)(F)C(F)(F)C(F)(F)F`, for which the compound was called inactive in assay [1], in assay [5], in assay [2], in assay [4], in assay [7] and in [9]. The compound was called inactive in [10], in assay [11], in assay [12], in assay [13] and in [14]. For the same compound, the concentration at half-maximal activity (AC50) is 164 µM (active) in assay [3] and 46.1 µM (active) with DIO2 (gene 1734).
Take `C[C@]12CCC(=O)C=C1CC[C@@H]1[C@@H]2CC[C@]2(C)C(=O)CC[C@@H]12`: the outcome in assay [1], in [2], in assay [3] and in assay [4] was inactive.
Regarding `O=S(=O)(O)C(F)(F)C(F)(F)C(F)(F)C(F)(F)F`, the compound was called inactive in [5], in assay [6], in assay [7], in assay [9], in assay [10] and in assay [11]. For the same compound, the result in [12], in [13] and in assay [14] was inactive. The AC50 in assay [6] is 11.4 µM (active); in [8], 8.61 µM (active); in assay [14] it was 15 µM (active).
As to `Clc1ccc(C(c2ccccc2Cl)C(Cl)(Cl)Cl)cc1` (stereo unspecified), the AC50 in assay [5] is 2.03 µM (active); in assay [6] it was 4.03 µM (active); in assay [7], 1.98 µM (active); in assay [8], 4.01 µM (active); in assay [11], 7.78 µM (active); in assay [13], 2.71 µM (active). Also, the concentration at half-maximal activity (AC50) in [14] was 2.73 µM (active). In addition, the call in assay [9], in [10] and in assay [12] was inactive.
With `Cc1cccc([N+](=O)[O-])c1`, the compound was classed as inactive in assay [1], in [2], in assay [3] and in [4].
Consider `O=C(O)C(F)(F)C(F)(F)C(F)(F)C(F)(F)C(F)(F)C(F)(F)C(F)(F)C(F)(F)C(F)(F)F`, for which the AC50 with DIO2 (gene 1734) was 100 µM (active) and 71.6 µM (active).
